From PubChem BioAssay
VHR inh abs = inhibitors of human VHR1 phosphatase (DUSP3); P51452; recombinant VHR phosphatase, pNPP absorbance; 290,000 tested, 0.52% active; AID 1654; inhibition, % at 13.3 µM; in the data active = inhibition above about 50%
Target sequence (P51452 whole entry, looked up): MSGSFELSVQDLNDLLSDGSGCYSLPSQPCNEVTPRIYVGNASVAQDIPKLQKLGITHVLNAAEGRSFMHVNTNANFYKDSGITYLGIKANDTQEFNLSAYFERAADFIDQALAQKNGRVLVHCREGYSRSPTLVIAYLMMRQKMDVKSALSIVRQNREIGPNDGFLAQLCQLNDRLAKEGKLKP
RecA intein inh = Mtb RecA intein splicing inhibition | inhibition, % (concentration not given with the values) | 290,000 tested, 0.75% active | cell-free RecA intein splicing, fluorescence | AID 2221; in the data active = inhibition above about 30%;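 also: 0% = vehicle wells and 100% = reference inhibitor control wells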
PriA SSB inh = K. pneumoniae PriA-SSBct interaction inhibition. inhibition, % at 33 µM. AlphaScreen SSBct-PriA binding, biotinylated peptide. 430,000 tested, 0.6% active; in the data active = inhibition mostly above about 37%, no sharp cut-off; inactive = mostly below about 20%;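 also: plate controls were negative control peptide for no effect and reference peptide for full effect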
CCHFV vOTU inh = blocks the CCHF virus ovarian tumor domain protease; CCHFV vOTU protease, Pep-AMC fluorescence; inhibition, % at 11.5 µM; 370,000 tested, 0.55% active; in the data active = inhibition above about 30%; also: 0% = vehicle wells with enzyme and 100% = no enzyme wells
SARS 3CLpro inh = SARS-CoV 3CLpro protease inhibition; P0C6X7; recombinant SARS-CoV 3CLpro, quenched FRET peptide cleavage; inhibition, % at 6 µM; 290,000 tested, 0.14% active; in the data active = inhibition above about 12%
An asterisk follows results filed as active; . = no result shown; ! = repeats disagree. In the library only some 1.7% were active in any assay of this set; here they are far more common.

SMILES	VHR inh abs	RecA intein inh	PriA SSB inh	CCHFV vOTU inh	SARS 3CLpro inh
O=C(Nc1nc(-c2ccccn2)cs1)c1ccc([N+](=O)[O-])cc1	.	.	102*	.	.
O=C(Cc1cn(Cc2ccccc2)c2ccccc12)NCc1ccccn1	.	.	-14	.	.
COCCNC(=S)N(CCc1c(C)[nH]c2ccc(OC)cc12)Cc1ccco1	57*	0	17	-13	-4
COc1ccc(OCCCC(=O)Nc2nc(-c3ccccn3)cs2)cc1	20	-1	-19	-14	-1
CCCN1CCCc2cc(CCNC(=O)c3ccccc3)ccc21	.	.	57	.	.
Nc1ccc2[nH]ncc2c1	9	61*	18	8	-3
O=[N+]([O-])c1ccc(-[n+]2nc(-c3ccccc3)nn2-c2ccc(I)cc2)cc1	.	.	155*	.	.
O=C(NCCn1nc(-c2ccc(F)cc2)ccc1=O)NC1CCCCC1	.	.	-6	.	.
Cn1cnnc1SCc1ccc(F)c2ccccc12	-4	0	-3	-10	-8
Cc1ccccc1-n1nnnc1Sc1nnnn1-c1ccccc1	0	.	-6	5	-3
O=C(COC(=O)c1ccccc1Nc1ccccc1)c1ccccc1	30	12	-96	12	0
CS(=O)(=O)c1ccc(N2CCC(Cc3ccccc3)CC2)c([N+](=O)[O-])c1	.	.	41*	.	.
Cc1ccc2c(c1)C(=O)C(=O)N2CC1COc2ccccc2O1 (centres undefined)	-4	6	10	-5	7
Cc1ccc(NC(=S)N2CCC(NC(=O)c3cccc(F)c3)CC2)cc1	55*	0	15	5	2
COc1ccc(N=C2S/C(=C\c3ccc(OCC(=O)O)cc3)C(=O)N2CCc2c[nH]c3ccccc23)cc1	.	.	51*	25	2
COc1ccc2nc(NCCCN3CCOCC3)sc2c1	.	.	19	.	.
NCc1cc(-c2ccccc2F)on1	.	.	-7	.	.
COc1ccc(C)c2sc(N(Cc3ccco3)C(=O)CCCS(=O)(=O)Cc3ccccc3)nc12	.	.	0	.	.
COc1ccccc1N1CCN(C(=O)c2ccc3nc(-c4ccco4)c(-c4ccco4)nc3c2)CC1	27	7	18	4	-4
CN(C)c1ccc(CCNC(=O)c2ccc(F)c(F)c2)cc1	.	.	-3	.	.
Cc1ccc(SCCc2cc[n+](CC(=O)c3ccccc3)cc2)cc1	6	-1	17	0	-7
O=C(Cn1c(=O)oc2ccccc21)N1CCN(c2ccc(-n3cncn3)nn2)CC1	.	.	-10	.	.
CN(CCC#N)C(=O)CSc1nnc(-c2ccco2)n1N	51*	4	3	-14	-2
CCCCCOc1ccc(NC(=O)CSc2cccc3cccnc23)cc1	2	4	79*	5	3
COc1ccc(CC(=O)Nc2nnc(Cc3ccccc3)o2)cc1	.	.	1	.	.
SMILES	VHR inh abs	RecA intein inh	PriA SSB inh	CCHFV vOTU inh	SARS 3CLpro inh
Cc1ccc2c(c1)C1CN(C)CCC1N2Sc1ccccc1[N+](=O)[O-] (centres undefined)	-5	-5	55*	-4	-8
C/C(=N\N1C(C)CCCC1C)c1ccccc1O (centres undefined)	53*	4	.	-7	-5
COc1ccc(-c2cc(CNC(=O)CCl)on2)cc1	33	37*	-6	9	4
O=C(CS(=O)(=O)c1cn(CC(=O)N2CCCCC2)c2ccccc12)Nc1ccc2c(c1)OCCO2	.	.	0	.	.
COC(=O)c1ccccc1Nc1ccccc1	4	.	-75	34*	-1
CS(=O)(=O)N1CC(C(=O)N2CCN(C(=O)c3ccco3)CC2)C1	.	.	80*	.	.
COc1ccc(NC(=S)Nc2ncccc2C)cc1OC	-7	-1	-3	5	1
COc1ccccc1N=Nc1ccc(N)c(C)c1	.	1	73*	22	4
COc1ccc2oc(C(=O)NCC3CCCO3)c(C)c2c1 (centres undefined)	52*	4	-26	-1	-6
Cc1nn(-c2ccccc2)c(N)c1N=O	5	-12	4	-8	-4
CCCCCNC(=O)CCCCn1c(=O)[nH]c2cc(OCC)c(OCC)cc2c1=O	51*	0	-21	-12	-6
CCOC(=O)C1CCN(c2nc(N)c3c(N)nc(SCC(=O)O)cc3c2C#N)CC1	-8	45*	3	1	-1
COc1ccc(-c2nnc(NC(=O)c3ccc([N+](=O)[O-])s3)o2)cc1	.	.	0	.	.
Cc1ccc(NC(=O)C2CCCN(S(=O)(=O)c3ccc4c(c3)oc(=O)n4C)C2)nc1 (centres undefined)	28	-2	-18	30*	-5
Cc1ccc2c(c1)Oc1ccc(NC(=O)CCl)cc1C(=O)N2	2	60*	-6	1	3
O=C(Nc1cccc(-c2nn[nH]n2)c1)c1ccc(Br)s1	-6	1	116*	3	2
CCc1nnc(NC(=O)CCC(=O)N2CCN(Cc3ccc(C)cc3C)CC2)s1	56*	-1	-15	5	-1
O=[N+]([O-])c1cc(/C=N/O)ccc1SCc1ccccc1Cl	53*	-2	.	3	3
O=C(CCS(=O)(=O)c1ccccc1)NCCc1nc2c(c(C(F)(F)F)n1)COCC2	.	.	-24	.	.
Cc1ccc(C)c(-c2cc3c(SCC(=O)OC(C)C)nccn3n2)c1	.	.	-12	.	.
Cc1ccc(N(CC(=O)N2CCCC2)S(C)(=O)=O)cc1C	58*	1	-3	-8	-2
CCOc1c(C)cc(S(=O)(=O)NC2CC(C)(C)NC(C)(C)C2)c(C)c1C	.	.	-15	.	.
Cc1c(Cl)cccc1NS(=O)(=O)c1ccc2c(c1)C1C=CCC1C(c1ccc(C(=O)O)cc1)N2 (centres undefined)	46	.	24	.	3
O=C(CSc1nnc2ccc3ccccc3n12)Nc1ccc(Cl)cc1	.	.	1	.	.
N#Cc1ccccc1NC(=O)CSc1nccn1-c1ccc(C(=O)NCc2ccccc2F)cc1	.	.	35*	.	.
SMILES	VHR inh abs	RecA intein inh	PriA SSB inh	CCHFV vOTU inh	SARS 3CLpro inh
COc1ccccc1NC(=O)c1sc(=S)n(-c2ccc(Cl)cc2)c1N	.	.	36*	.	.
c1ccc2c(c1)CCN(CCCNc1nc3ccccc3n3cnnc13)C2	54*	.	-9	12	-1
Cn1c(=O)c2sccc2n2c(CCCC(=O)NCc3ccc(F)cc3)nnc12	60*	3	-14	5	0
Cc1cc(C)n(-c2nc(CCNS(=O)(=O)c3c(C)noc3C)cs2)n1	.	.	-9	.	.
CCc1ccccc1NC(=O)C1CCCN(c2ncccn2)C1 (centres undefined)	50*	-4	-8	-6	0
Cc1cccc(-n2nc3c(c2NC(=O)Nc2cccc(Cl)c2)CSC3)c1	.	.	-1	.	.
CCSc1nnc(NC(=O)C2(C)Cc3ccccc3C(=O)O2)s1 (centres undefined)	6	0	-4	-2	-2
O=C(COc1ccc2ccccc2c1)NCCOc1ccc2c(c1)OCO2	.	.	37*	.	.
Cc1cc(C)cc(-n2ccnc2SCC(=O)Nc2cccc(Cl)c2)c1	.	.	47*	.	.
